Assay results published in PubChem BioAssay AID485346 (Sanford-Burnham Center for Chemical Genomics, 2010).
Among all 330,000 compounds or so, about 10,000 (3%) were called active. Only a selection was taken, and actives are over-represented in it overall. Values without a mark were called inactive.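 Rule for the calls: active = inhibition of at least 50% at 8 µM in the primary screen; inactive = the rest.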

target: Protein Mdm4 (Homo sapiens) + E3 ubiquitin-protein ligase Mdm2 (Homo sapiens) (UniProt O15151+Q00987); assay: disruptors of Mdm2/MdmX RING complex – cell-based, luminescence, split luciferase, SaOS-2, uHTS, primary screen (AID 485346); conditions: SaOS-2 split-luciferase Mdm2/MdmX complementation, at 8 µM, hits give high values
Sequence (O15151 whole entry, looked up): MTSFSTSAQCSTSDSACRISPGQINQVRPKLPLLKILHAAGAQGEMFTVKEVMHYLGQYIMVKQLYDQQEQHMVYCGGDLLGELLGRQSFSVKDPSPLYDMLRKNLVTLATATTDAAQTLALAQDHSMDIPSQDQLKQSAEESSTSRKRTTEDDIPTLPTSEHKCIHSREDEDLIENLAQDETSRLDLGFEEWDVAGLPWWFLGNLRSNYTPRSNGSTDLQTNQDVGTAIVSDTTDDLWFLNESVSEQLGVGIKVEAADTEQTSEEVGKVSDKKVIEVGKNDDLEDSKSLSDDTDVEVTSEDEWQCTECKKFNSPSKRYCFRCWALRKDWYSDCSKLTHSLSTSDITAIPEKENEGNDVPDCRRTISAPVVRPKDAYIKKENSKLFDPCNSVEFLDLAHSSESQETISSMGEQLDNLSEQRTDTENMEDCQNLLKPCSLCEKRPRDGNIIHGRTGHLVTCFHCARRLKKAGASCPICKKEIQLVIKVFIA
Sequence (Q00987 whole entry, looked up): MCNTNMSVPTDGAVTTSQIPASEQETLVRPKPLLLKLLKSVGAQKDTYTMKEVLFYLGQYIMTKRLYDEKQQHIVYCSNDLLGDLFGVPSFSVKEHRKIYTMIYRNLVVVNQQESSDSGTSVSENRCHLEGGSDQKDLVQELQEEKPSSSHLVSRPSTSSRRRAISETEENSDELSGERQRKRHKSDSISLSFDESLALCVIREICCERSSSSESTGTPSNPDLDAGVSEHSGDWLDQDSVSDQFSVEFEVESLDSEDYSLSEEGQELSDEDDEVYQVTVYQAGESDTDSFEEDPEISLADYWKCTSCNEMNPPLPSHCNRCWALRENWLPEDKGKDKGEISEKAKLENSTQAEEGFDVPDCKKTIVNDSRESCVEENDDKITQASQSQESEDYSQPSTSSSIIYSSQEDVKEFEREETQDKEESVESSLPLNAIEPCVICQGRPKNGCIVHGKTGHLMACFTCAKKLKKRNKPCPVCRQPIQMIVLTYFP

SMILES	inhibition
Oc1ccc(/C=N/Nc2ccc(C(F)(F)F)cn2)cc1O	-9.44%
O=C(NCc1ccccc1)C1=C[C@H](C2CC2)C[C@H](OCc2ccc(CO)cc2)O1	-19%
COc1ccc(S(=O)(=O)N2CCOCC2)c(C)c1C	4.93%
Cn1nccc1NS(=O)(=O)c1ccc(F)cc1	-11.5%
CN(C)CCCN(C(=O)c1ccc(S(=O)(=O)N2CCCCCC2)cc1)c1nc2ccc(Br)cc2s1	70.8% (active)
CC(=O)N1CCN(C(=O)Nc2cccc(C(F)(F)F)c2)CC1	-7.17%
Cc1cccc(C(=O)NCC(=O)OCC(=O)N2CC3(C)CC2CC(C)(C)C3)c1 (configuration not stated)	-13.6%
COc1cc(N2C(=O)CC3(CCCC3)CC2=O)cc(OC)c1OC	20%
CC1CCN(CCCNC(=O)CN2C(=O)CSc3ccc(S(=O)(=O)N4CCCCC4)cc32)CC1	13%
Cc1ccc(O)c(NC(=S)NC(=O)COc2ccc(Br)cc2)c1	-6.04%
Cc1cc(N/N=C\c2ccc(Br)cc2)nc(-n2nc(C)cc2C)n1	35.8%
CCOc1ccc(C(C)C)cc1S(=O)(=O)n1nc(C)cc1C	13.1%
Cc1cc(NC(=O)CSc2nc(C(C)C)nc3sc4c(c23)CCC(C)C4)no1 (configuration not stated)	48.9%
CCCC1C(=O)N2C(N(C)C)=Nc3ccc(C)cc3N2C1=O (configuration not stated)	15.1%
O=C(Oc1c(-c2ccco2)oc2ccccc2c1=O)c1cccnc1	56.6% (active)
O=C(COC(=O)c1ccncc1)Nc1ccc2c(c1)OCO2	-1.34%
Cc1cn(COC/C=C/c2ccccc2)c(=O)[nH]c1=O	7.02%
CCOC(=O)c1c(NC(=O)c2ccc(S(=O)(=O)N(C)CC3CCCO3)cc2)sc2c1CC(C)(C)NC2(C)C (configuration not stated)	79.5% (active)
CCCn1c2ccccc2c2cnn(CC(=O)NCCCN3CCCCC3CC)c(=O)c21 (configuration not stated)	24%

SMILES	inhibition
Cc1cccc(C(=O)OC(C)C(=O)NC2CCCc3ccccc32)c1O (configuration not stated)	28.3%
O=[N+]([O-])c1ccc(Oc2ccc(F)cc2Br)c2ccncc12	78% (active)
COc1ccc(C)c(Cn2c(-c3nonc3N)nc3ccccc32)c1	45.6%
O=C(/C=C/c1ccccc1[N+](=O)[O-])OCC(=O)N1CCCC1	15%
O=C(CN1C(=O)c2cccnc2Oc2ccc(Cl)cc21)Nc1ccc(F)cc1	7.52%
CCc1ccc(C(=O)N2CCN(S(=O)(=O)c3sc(C(=O)O)c(C)c3C(=O)O)CC2)cc1	-9.23%
O=C1N[C@@H](c2ccccc2)COC(=O)[C@H](Cc2ccc(F)cc2)C/C=C\C[C@@H]1CC(=O)N(CCO)Cc1ccccc1	9.71%
C=CCn1c(CNS(=O)(=O)c2ccc(Br)cc2)nnc1SC	20.2%
Cc1sc(NC(=O)C2=COCCO2)c(C#N)c1C	-49.9%
Cc1ccc(S(=O)(=O)N2CCN(C(=O)Cn3c(=O)cnc4ccccc43)CC2)c(C)c1	12.2%
Nc1nc(NC(=O)/C=C/c2ccc(F)cc2)nn1-c1ccccc1	36.3%
CCCCSc1nnc2c(n1)OC=Nc1ccccc1-2	-25.2%
NC(=O)C1(C(N)=O)OC1c1ccc(Cl)cc1Cl (configuration not stated)	20.9%
Cc1ccc(/C=C2\SC(=S)N(CCC(=O)Nc3ccc(O)cc3)C2=O)cc1	20.5%
O=C1[C@H]2[C@@H](c3ccc(Cl)cc3)N3C(=O)N(c4cccc(F)c4)C(=O)[C@@]3(Cc3ccccc3)[C@H]2C(=O)N1C1CCCCC1	4.69%
Cc1ccc(N(Cc2cc(=O)[nH]c3ccccc23)C(=O)CCl)cc1	100% (active)
Cc1ccc(S(=O)(=O)N(C)C)cc1NC(=O)/C=C/c1cccs1	30.7%
COc1ccc(-c2cc(C(=O)NCCCN3CCCC3=O)c3ccccc3n2)cc1OC	8.93%
Cc1ccc(S(=O)(=O)/N=S(\C)C(C)C)cc1 (configuration not stated)	20.8%

SMILES	inhibition
NC(N)=Nc1nc(-c2ccccc2)c2cc(Cl)ccc2n1	97.4% (active)
c1ccc(-c2cc(-c3ccccc3)[nH]n2)cc1	-145%
O=C(CN1C(=O)c2cccc3cccc1c23)Nc1ccccc1	26.2%
COc1ccccc1-n1nnnc1S(=O)(=O)Cc1ccc(Cl)cc1	99.3% (active)
Cc1ccc2c(C)c(C(=O)N(C)CCC3CCCCO3)oc2c1C (configuration not stated)	27.9%
Cc1cccc(C)c1NC1=NC(=S)N(c2ccc(N(C)C)cc2)C1(C)C	13.2%
Cc1cccc(NC(=O)CSC(N)=O)c1C	2.96%
Cc1cc([N+](=O)[O-])c(-c2ccc(/C=N/n3cnnc3)o2)cc1Cl	26.5%
O=C(Nc1cccc(Br)c1)c1ccc2snnc2c1	-3.74%
CCc1ccc2c(c1)C1(NN=C(c3ccccc3)S1)C(=O)N2 (configuration not stated)	73% (active)
Cc1cccc(C(=O)Nc2ccc(C(=O)N/N=C/c3cccc(C)n3)cc2)c1	8.86%
CC(OC(=O)c1ccc(-n2cnnn2)cc1)C(=O)NCc1ccccc1 (configuration not stated)	8.29%
CSCCC(NS(=O)(=O)c1ccccc1F)C(=O)N1CC=C(c2ccccc2)CC1 (configuration not stated)	-11.8%
O=S(=O)(Nc1cc(Cl)ccc1N1CCOCC1)c1ccccc1Cl	1.14%
COc1ccc(CN(C)C(=O)c2cc(-c3ccc(C)cc3C)nc3ccccc23)c(OC)c1OC	68.6% (active)
CCCCn1c(-c2cccc(C)c2)nc2cc3[nH]c(=O)c(C(C)C)nc3cc21	55.1% (active)
CSc1nc2ccc(NC(=O)c3c(F)cccc3F)cc2s1	-79.2%
O=C(CNC1CCCCC1)NCC1(c2ccccc2)CCCC1	2.11%
CCN(Cc1cc2cc(C)ccc2[nH]c1=O)S(=O)(=O)c1ccccc1	22.4%
